This is a sample that favours compounds with a hit; in the whole collection about 5.5% have one here.
CtBP-E1A blk – blocks the CtBP interaction with E1A; 340,000 compounds, 0.49% hits; AID 651724; activity change, % (no concentration beside the values); AlphaScreen GST-E1A/His-CtBP binding, 1536-well; active compounds read low; in the data active means activity change below about -65%; inconclusive means mostly about -30% to -63%; further: on the % scale 0 is the no-effect control and ±100 the full control effect
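AlphaScreen with 125 nM GST-E1A and 125 nM His-CtBP (5X stocks) in Tris pH 8.0, 300 mM NaCl, BSA, Tween 20, TCEP. Compounds preincubated 2 h at 37 deg C, then glutathione donor/nickel acceptor beads added for 1 h at 37 deg C in dark.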
RORg inh – inhibitors of mouse ROR gamma transcriptional activity; P51450; Potency, µM (top dose mostly 53.6 µM), for the others: top-dose activity change, negative = inhibition, actives largely listed as inhibitors; Drosophila S2 Gal4-RORgamma UAS-luciferase reporter, 20 h; 310,000 compounds, 5.4% hits; AID 2551; further: potency means the concentration at half of the fitted maximal effect; on the % scale 0 is the no-effect control and ±100 the full control effect; nearly all actives have a fitted effect of over 60% in size
Target sequence (P51450 whole entry, looked up, the tested form may be a part): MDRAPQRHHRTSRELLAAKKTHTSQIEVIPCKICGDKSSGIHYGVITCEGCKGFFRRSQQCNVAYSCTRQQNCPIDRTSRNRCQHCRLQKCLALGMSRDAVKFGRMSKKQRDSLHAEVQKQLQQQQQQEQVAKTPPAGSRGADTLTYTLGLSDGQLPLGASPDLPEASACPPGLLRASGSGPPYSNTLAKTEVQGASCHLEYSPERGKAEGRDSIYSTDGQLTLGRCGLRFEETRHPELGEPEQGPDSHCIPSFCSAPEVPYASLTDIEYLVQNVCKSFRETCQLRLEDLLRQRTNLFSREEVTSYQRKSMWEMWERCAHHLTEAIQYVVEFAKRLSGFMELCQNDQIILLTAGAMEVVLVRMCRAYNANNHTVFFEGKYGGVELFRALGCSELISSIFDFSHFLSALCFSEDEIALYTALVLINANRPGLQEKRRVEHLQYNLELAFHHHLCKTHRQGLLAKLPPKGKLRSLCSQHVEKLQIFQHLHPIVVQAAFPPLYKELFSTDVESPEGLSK
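Read-out: Photinus luciferase luminescence; inhibitors lower reporter signal. Insect Schneider cells with Gal4-ROR gamma fusion under metallothionein promoter, UAS reporter; 700 uM final copper sulfate induction, 20 hr, ambient temperature.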
CBFb RUNX1 block – inhibitors of human CBF-beta and RUNX1 interaction | AID 1477 | Potency, µM (highest dose often 59.8 µM), without a hit: at the highest dose activity, negative = inhibition, actives largely listed as inhibitors | 230,000 tested, under 10 active | AlphaScreen CBFb-His/RUNX1-biotin binding, biochemical; further: % of control where 0% means no effect
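His-tagged CBF-beta and biotinylated RUNX1 (30 nM each) were premixed 20 min at room temperature, exposed to compound for 15 min, then given nickel-chelate and streptavidin AlphaScreen beads (50 ng each). After 90 min, AlphaScreen signal was read.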
MBNL1-CUG inh – blocks human MBNL1 binding to CUG repeat RNA. Q9NR56. TR-FRET MBNL1-His/biotin-(CUG)12 binding, 665/545 ratio. Potency, µM (doses to about 57.5 µM), inactives show top-dose activity change, negative = inhibition, hits mostly inhibitors. 280,000 compounds, 0.036% hits. AID 2675; active means well fitted inhibition curve with a large enough effect in the signal ratio, with a control signal flat, not every such curve was filed as active; inconclusive means small, poorly fitted or top-dose-only effect, or effect the other way, or a change in a side signal; inactive means no such curve, though single readings can be large or run the other way; the % refers to the signal ratio; further: potency means the concentration at half of the fitted maximal effect; on the % scale 0 is the no-effect control and ±100 the full control effect
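Inhibition of protein-RNA binding appears as loss of TR-FRET between terbium anti-His antibody on MBNL1-His and streptavidin-XL665 on biotin-(CUG)12. Activity is normalized to buffer-only and uninhibited-complex controls.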
Gal4-VP16 FLuc – inhibits Gal4-VP16 luciferase reporter, ROR gamma counter-screen. Drosophila S2 Gal4-VP16 UAS-luciferase, luminescence, 20 h. Potency, µM (titrated, usually from 53.6 µM), without a hit: at the top dose activity, negative = inhibition, most hits filed as inhibitors. 310,000 compounds, 3.5% hits. AID 2546;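 further: Gal4-VP16 expression switched on by copper sulfate through the metallothionein promoter; potency means the concentration at half of the fitted maximal effect; on the % scale 0 is the no-effect control and ±100 the full control effect; nearly all actives have a fitted effect of over 50% in size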
Six1-Eya2 inh – inhibitors of human Six1/Eya2 interaction | Q15475+O00167 | AlphaScreen GST-Six1/His-Eya2 binding, biochemical; active compounds read low | activity change, % (concentration not given with the values) | 360,000 compounds, 0.56% hits | AID 651725; in the data active means activity change below about -65%; inconclusive means mostly about -30% to -63%; further: on the % scale 0 is the no-effect control and ±100 the full control effect
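GST-Six1 + His-Eya2 (5X stock: 250/500 nM); Tris pH 8.0, 300 mM NaCl, 0.05% BSA, 0.02% Tween 20; GSH donor/Ni acceptor beads; 1 h 37 °C dark; AlphaScreen readout.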
The depositor's hits bear a star; u = inconclusive; x = no result shown; [ ] = another dose, or the depositor's remark. Unless noted, the call rests on the fitted dose curve; in most records, active means well fitted curve in the direction sought with a large enough effect; inconclusive means small, poorly fitted or top-dose-only effect, or another doubt; inactive means no such curve, though single readings can be large; an effect the other way counts as inactive or inconclusive.

SMILES	CtBP-E1A blk	RORg inh	CBFb RUNX1 block	MBNL1-CUG inh	Gal4-VP16 FLuc	Six1-Eya2 inh
CCC[C@@H]1O[C@@H]2C[C@@H]3[C@H]4CCC5=CC(=O)C=C[C@@]5(C)[C@H]4[C@H](O)C[C@@]3(C)[C@@]2(C(=O)CO)O1	x	-31%[16.9 µM]	-7%[21.7 µM]	x	-2%[17 µM]	x
O=C(NC1CCCC1)C1CCN(C(=O)c2ccc(Cl)cc2Cl)CC1	-1	5%	x	-2%	-18%	-2
COc1ccc(NC(=O)c2cc(N3C(=O)C4C5CCC(C5)C4C3=O)ccc2Cl)c(OC)c1 (configuration not stated)	-2	4%	x	0%	-3%	-2
O=C(OCC(=O)N1CCCC1)c1cc(F)c(F)cc1Cl	9	-1%	x	1%	-9%	0
C1=C(CN2CCOCC2)COc2c1cccc2OC[C@@H]1CNCCO1	x	-11%	13%[21.7 µM]	x	-7%	x
O=C(CSc1nccn1-c1ncc(C(F)(F)F)cc1Cl)c1ccc(Br)cc1	2	11µM*	-1%	4%	u	12
CCN(CC)CCN1C(=O)C(=O)/C(=C(/O)c2ccc(S(=O)(=O)N3CCOCC3)cc2)C1c1ccc(Cl)cc1 (configuration not stated)	-2	-16%	x	u	1%	0
COc1cc(NC(=O)c2cccc(C)c2)ccc1NC(=O)c1cc2ccccc2o1	x	u	x	9%	13µM*	-1
CCOC(=O)c1c(NC(=S)NCCc2ccccc2)sc2c1CC(C(C)C)OC2 (configuration not stated)	-3	2.5µM*	1%	3%	1.3µM*	0
CCCc1ccc(O)c(N=Cc2cc(Br)cc(OCC)c2O)c1	0	7.1µM*	-20%	-8%	13µM*	-4
O=C1Cc2c([nH]c3ccc(Br)cc23)-c2ccccc2N1	0	-5%	7%	x	25µM*	8
O=C(NNC(=O)c1cc(S(=O)(=O)N2CCOCC2)c(Cl)cc1Cl)c1ccccc1F	-87*	x	x	x	x	-66*
CCOc1ccc(N(CC(=O)NC2CCCCC2)C(=O)CCC(=O)Nc2ccccn2)cc1	-8	4%	x	-5%	3%	0
COc1cccc([C@@H]2Oc3ccc(Br)cc3C[C@H]2O)c1	x	26%	3%	x	-5%	x
Cc1c(NC(=O)c2ccc(S(=O)(=O)Nc3ccccc3F)cc2)c(=O)n(-c2ccccc2)n1C	2	x	x	x	x	-1
NC(=O)C1CCN(CC(=O)c2c[nH]c3ccc(F)cc23)CC1	19	-35%	12%	-3%	16µM*	15
CC1=NN(C(=O)c2ccco2)C(O)(c2ccccc2)C1 (configuration not stated)	1	1.8µM*	-2%	x	6.3µM*	2
COc1ccc2nc(NC(=O)c3cc(C)oc3C)sc2c1	-1	u	-7%	35%	u	4
COCCNC(=O)C1(C)CCCN(C(=O)c2ccccc2OC(F)(F)F)C1 (configuration not stated)	7	x	x	x	x	11
COC(=O)c1ccc(CNC(=O)c2cc(S(=O)(=O)NCc3ccccc3)ccc2C)cc1	-9	x	x	x	x	5
CC1(C)CC(=O)c2cnn(-c3nc4ccccc4[nH]3)c2C1	-10	8.9µM*	1%	-18%	u	-6
CC(C)CC1CC(C)(c2csc(NNC(=O)c3ccccc3)n2)OC1=O (configuration not stated)	1	10µM*	1%	-1%	-26%	5
c1ccc(-c2nccc(-c3ccco3)n2)nc1	-67*	13µM*	x	3%	-26%	u
CCN(CC)S(=O)(=O)c1ccc(C)c(NC(=S)N2CCN(Cc3ccc4c(c3)OCO4)CC2)c1	-7	11µM*	11%	3%	22µM*	-7
CCc1nc(N2CCCCC2)c2oc3ccccc3c2n1	10	16µM*	8%	7%	-23%	3
